The record followed here is PubChem BioAssay.

Results filed as inconclusive are left out. Calls of active or inactive are those of the source.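 How the source made its calls, unless noted: active means response below a set limit, under 55% cells CD8-positive and vesicle-bound, and CD8 cells' 90th-percentile brightness under 279; inactive means the rest.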

Assay [1] can be described thus: rapamycin-like changes in RPL19A-GFP expression – cell-based, S. cerevisiae, multiplex flow cytometry, primary screen (AID 1862; in the data active means percent of DMSO control GFP below about 86%;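 further: lower values mimic rapamycin by blocking the RPL19A rise seen in DMSO cells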). Conditions: S. cerevisiae RPL19A-GFP strain, flow cytometry fluorescence, 3 h; at 10 µM; stronger effect = lower value. (In flow cytometry, cells or beads pass a laser one at a time.)
A short description of assay [2]: TOR pathway GLN3 branch reporter MEP2-GFP changes – S. cerevisiae, multiplex flow cytometry, primary screen (AID 1867;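 active means GFP response, as percent of the DMSO control, above the screen-wide mean plus 3 SD, about 139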;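 further: median GFP channel fluorescence of barcode-gated MEP2-GFP cells measured by flow cytometry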). Conditions: S. cerevisiae MEP2-GFP strain, 3 h, at 10 µM, stronger effect = higher value, 100% means same as DMSO wells.
Assay [3] can be described thus: TOR pathway RTG branch CIT2 reporter changes – S. cerevisiae, GFP fusion, multiplex flow cytometry, primary screen (AID 1870;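 active means percent response above a set limit, the screen-wide mean plus 3 SD, cut at about 130% in these data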;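 further: barcoded CIT2-GFP strain pooled with four other GFP strains with rapamycin as positive control; median GFP fluorescence per well over plate mean of DMSO wells so 100% = DMSO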). Conditions: S. cerevisiae CIT2-GFP expression, 3 h, at 10 µM, stronger effect = higher value.
Assay [4] in a line: TOR pathway LAP4-GFP level changes – S. cerevisiae, multiplex flow cytometry, primary screen (AID 1873;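 active means GFP signal, as percent of the solvent control, above the screen mean plus 3 SD, about 149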). Conditions: S. cerevisiae LAP4-GFP expression, 3 h, at 10 µM, stronger effect = higher value.
Assay [5] can be described thus: yeast AGP1-GFP level changes, GLN3 branch – cell-based, multiplex flow cytometry, S. cerevisiae, primary screen (AID 1887;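 active means GFP signal above the screen-wide mean plus 3 SD, that is over about 124.5% of the solvent control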;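 further: AGP1-GFP fusion strain of S. cerevisiae within a five-strain barcoded multiplex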). The note with it: 3 h, at 10 µM, stronger effect = higher value.
Assay [6] can be described thus: reduced mouse 2C T cell binding to pMHC/ICAM-1 vesicles – MLPCN validation set, flow cytometry, LFA-1/ICAM-1 modulator project, pilot screen (AID 2523).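 On vesicle binding response: mean PE anti-B7-1 fluorescence of CD8+ cells relative to row control; 100% = QL9-loaded vesicles with DMSO vehicle in the same plate row.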 The note with it: 2C mouse CD8+ T cells, at 7 µM, stronger effect = lower value; double positive events: measured here: CD8+/vesicle+ event percentage.
Assay [7] deals with Integrin beta-1 (Homo sapiens) + Integrin alpha-4 (Homo sapiens) (UniProt P13612+P05556). Briefly: alpha4beta1 integrin LIBS antibody binding reduction – U937 cells, HUTS-21 mAb, flow cytometry, validation set, VLA-4 allosteric modulator project, pilot screen (AID 2674;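 active means inhibition above 50%, about 3 SD of the validation set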;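 further: antibody binding induced by the VLA-4 ligand LDV present at three times its Kd; 0% = LDV ligand with antibody and no compound and 100% = antibody without LDV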). The note with it: HUTS-21 LIBS mAb binding, at 6.7 µM, stronger effect = higher value, binding induced by LDV ligand.
Assay [8] is described as follows: calorie-restriction mimetic ROS inhibitors, yeast – validation compound set, pilot screen (AID 2706;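 active means superoxide response below 65% of plate, a cut near 3 SD across the whole screen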;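 further: yeast exposed to compound for one week at 30 degrees C before staining; 100% = mean of all compound wells on the same plate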). Conditions: S. cerevisiae aging, superoxide DHE fluorescence; at 10 µM, stronger effect = lower value.
In assay [9] the target is Beta-adrenergic receptor kinase 1 (Homo sapiens) (UniProt P25098). The assay can be described thus: GRK2 binders displacing RNA aptamer, biochemical, validation, human GRK2, bead flow cytometry (AID 488806;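 active means aptamer binding inhibition above 30%, about 3 SD of noise from non-fluorescent compounds; inactive means inhibition at or below 30%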). Conditions: bead-bound GRK2, FAM-aptamer displacement, at 10 µM, stronger effect = higher value.
For assay [10], the target named is AP-2 complex subunit beta (Homo sapiens) (UniProt P63010). The assay can be described thus: beta-arrestin/AP2 interaction blockers – biochemical, validation set, GST-AP2 beads, flow cytometry, pilot screen (AID 504541;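 active means inhibition above 54%, about 3 SD of non-fluorescent compounds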;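 further: AP2 carries R879A mutation and is captured from E. coli lysate; bead-bound FITC arrestin peptide fluorescence measuring arrestin peptide binding to AP2; 0% = DMSO wells and 100% = excess unlabeled arrestin peptide control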). Conditions: FITC arrestin peptide, at 10 µM, stronger effect = higher value, AP2 beta2 appendage fragment, R879A mutant.
Assay [11] can be described thus: cytosolic pH regulators acting via V-ATPase – S. cerevisiae, pHLuorin, HTS validation (AID 504600; in the data active means response above about 15%;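 further: plate controls were DMSO for no effect and reference compound for full effect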). Conditions: V-ATPase proton transport, at 10 µM, stronger effect = higher value.
The test system of assay [12] is anti-desmoglein-3 scFv antibody binding to human DSG3. The assay can be described thus: blockers of pathogenic pemphigus antibody–desmoglein-3 binding – biochemical, validation compound set, bead-based, flow cytometry, pilot screen (AID 588368;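 active means binding below the plate cutoff, the plate median minus 3 SD, with a reading above zero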;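 further: signal is the median channel fluorescence of bead-bound GFP antibody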). The note with it: Protein G beads, DSG3-Fc, scFv-GFP binding, at 10 µM, stronger effect = lower value.
Assay [13] can be described thus: Nile Red efflux blockade in pump-expressing yeast – validation compound set, multiplex, phenotypic, pilot screen (AID 588506;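 active means efflux inhibition above 0.42, the validation set average plus 4 SD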;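 further: Nile Red retained in cells so higher fluorescence means more efflux inhibition; 0 = negative control wells and 1 = enniatin B 25 µM full block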). Conditions: S. cerevisiae pump-expressing triplex, Nile Red efflux flow cytometry; at 10 µM; stronger effect = higher value; the pumps come from Candida albicans.
Assay [14] deals with ATP-binding cassette sub-family B member 6 (Homo sapiens) (UniProt Q9NP58). Briefly: blockers of ABCB6-driven porphyrin uptake – K562-ABCB6 cells, flow cytometry, validation set, pilot screen (AID 588550;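 active means inhibition above the screen-wide mean plus 3 SD, about 51%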;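 further: 0% = DMSO wells and 100% = benzethonium chloride 70 µM positive control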). The note with it: K562-ABCB6 porphyrin accumulation, 1 h, at 10 µM, stronger effect = higher value.
Assay [15] is described as follows: AML differentiation inducers, ER-HoxA9 marrow cells – cell-based, GFP/MAC1 double positive, flow cytometry, validation set, primary screen (AID 588685;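 active means differentiation response of at least 50%, scaled between solvent and reference control, from cells with both markers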;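 further: compound exposure lasts four days before antibody staining and flow analysis; 0% = DMSO wells and 100% = 5 µM fulvestrant positive control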). Conditions: stronger effect = higher value, normalized: vehicle 0, fulvestrant 100.

Beta-adrenergic receptor kinase 1 (Homo sapiens), sequence (P25098 whole entry, looked up): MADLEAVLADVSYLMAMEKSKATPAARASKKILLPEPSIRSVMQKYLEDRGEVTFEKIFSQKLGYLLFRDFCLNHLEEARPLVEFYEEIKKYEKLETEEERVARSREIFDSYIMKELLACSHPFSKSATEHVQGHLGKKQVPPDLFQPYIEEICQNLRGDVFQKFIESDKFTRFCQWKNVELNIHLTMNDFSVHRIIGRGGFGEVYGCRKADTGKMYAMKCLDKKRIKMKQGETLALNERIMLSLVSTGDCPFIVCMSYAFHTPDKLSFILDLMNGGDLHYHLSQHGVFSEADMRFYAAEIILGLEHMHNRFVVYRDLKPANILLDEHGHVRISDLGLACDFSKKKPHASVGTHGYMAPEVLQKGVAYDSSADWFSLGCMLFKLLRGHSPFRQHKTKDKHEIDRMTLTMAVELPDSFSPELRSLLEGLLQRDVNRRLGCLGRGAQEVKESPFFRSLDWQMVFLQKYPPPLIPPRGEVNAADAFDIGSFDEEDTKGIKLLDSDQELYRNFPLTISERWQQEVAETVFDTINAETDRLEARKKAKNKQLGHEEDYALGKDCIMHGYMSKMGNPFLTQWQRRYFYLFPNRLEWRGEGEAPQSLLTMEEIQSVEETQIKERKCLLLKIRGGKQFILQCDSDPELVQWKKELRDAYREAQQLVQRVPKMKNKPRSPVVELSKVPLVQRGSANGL
Integrin beta-1 (Homo sapiens) + Integrin alpha-4 (Homo sapiens), sequence (P05556 whole entry, looked up): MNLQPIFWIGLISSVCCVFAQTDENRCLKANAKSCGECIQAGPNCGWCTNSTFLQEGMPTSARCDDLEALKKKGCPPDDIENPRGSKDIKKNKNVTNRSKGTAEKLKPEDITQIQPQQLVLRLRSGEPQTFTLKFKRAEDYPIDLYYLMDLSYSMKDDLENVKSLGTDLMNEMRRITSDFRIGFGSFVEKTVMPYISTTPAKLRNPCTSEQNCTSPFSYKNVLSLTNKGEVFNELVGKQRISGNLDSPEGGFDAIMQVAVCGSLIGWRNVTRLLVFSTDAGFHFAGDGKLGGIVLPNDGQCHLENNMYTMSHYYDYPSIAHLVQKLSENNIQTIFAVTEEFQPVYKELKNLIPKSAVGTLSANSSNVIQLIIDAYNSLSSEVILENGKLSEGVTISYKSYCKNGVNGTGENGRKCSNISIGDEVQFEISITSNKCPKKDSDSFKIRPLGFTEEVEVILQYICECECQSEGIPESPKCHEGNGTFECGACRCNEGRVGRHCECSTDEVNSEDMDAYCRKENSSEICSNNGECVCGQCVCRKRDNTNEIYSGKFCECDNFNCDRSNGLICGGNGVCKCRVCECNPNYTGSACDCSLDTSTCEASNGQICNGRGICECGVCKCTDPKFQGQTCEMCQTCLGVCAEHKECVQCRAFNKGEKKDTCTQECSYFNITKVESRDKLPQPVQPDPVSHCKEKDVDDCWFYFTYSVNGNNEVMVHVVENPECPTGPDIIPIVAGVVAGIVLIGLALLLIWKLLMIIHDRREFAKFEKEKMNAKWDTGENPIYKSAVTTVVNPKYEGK
Integrin beta-1 (Homo sapiens) + Integrin alpha-4 (Homo sapiens), sequence (P13612 whole entry, looked up): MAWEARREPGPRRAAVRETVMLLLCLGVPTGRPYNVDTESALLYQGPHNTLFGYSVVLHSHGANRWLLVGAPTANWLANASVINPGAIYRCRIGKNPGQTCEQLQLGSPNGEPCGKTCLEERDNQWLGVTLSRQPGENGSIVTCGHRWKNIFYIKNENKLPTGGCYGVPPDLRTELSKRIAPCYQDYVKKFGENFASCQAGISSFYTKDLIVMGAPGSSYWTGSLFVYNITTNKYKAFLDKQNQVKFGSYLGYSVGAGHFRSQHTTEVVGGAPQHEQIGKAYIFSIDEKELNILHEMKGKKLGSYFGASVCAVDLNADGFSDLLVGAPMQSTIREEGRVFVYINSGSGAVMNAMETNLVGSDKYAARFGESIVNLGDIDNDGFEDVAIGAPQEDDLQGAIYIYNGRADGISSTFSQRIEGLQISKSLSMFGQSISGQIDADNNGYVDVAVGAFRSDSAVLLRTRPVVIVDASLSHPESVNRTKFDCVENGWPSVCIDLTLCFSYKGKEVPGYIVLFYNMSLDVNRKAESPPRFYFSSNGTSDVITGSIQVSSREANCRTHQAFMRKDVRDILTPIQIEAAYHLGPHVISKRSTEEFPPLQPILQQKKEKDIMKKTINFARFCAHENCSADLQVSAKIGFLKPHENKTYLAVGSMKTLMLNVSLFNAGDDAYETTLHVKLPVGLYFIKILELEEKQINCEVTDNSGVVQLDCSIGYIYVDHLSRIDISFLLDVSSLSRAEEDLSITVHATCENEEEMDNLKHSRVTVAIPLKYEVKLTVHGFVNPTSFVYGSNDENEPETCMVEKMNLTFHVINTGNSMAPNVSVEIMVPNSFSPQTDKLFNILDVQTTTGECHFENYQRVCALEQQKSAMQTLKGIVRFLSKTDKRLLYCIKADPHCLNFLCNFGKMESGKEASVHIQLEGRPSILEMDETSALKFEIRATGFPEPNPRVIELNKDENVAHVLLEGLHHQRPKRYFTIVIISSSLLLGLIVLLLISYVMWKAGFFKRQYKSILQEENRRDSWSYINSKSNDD
ATP-binding cassette sub-family B member 6 (Homo sapiens), sequence (Q9NP58 whole entry, looked up): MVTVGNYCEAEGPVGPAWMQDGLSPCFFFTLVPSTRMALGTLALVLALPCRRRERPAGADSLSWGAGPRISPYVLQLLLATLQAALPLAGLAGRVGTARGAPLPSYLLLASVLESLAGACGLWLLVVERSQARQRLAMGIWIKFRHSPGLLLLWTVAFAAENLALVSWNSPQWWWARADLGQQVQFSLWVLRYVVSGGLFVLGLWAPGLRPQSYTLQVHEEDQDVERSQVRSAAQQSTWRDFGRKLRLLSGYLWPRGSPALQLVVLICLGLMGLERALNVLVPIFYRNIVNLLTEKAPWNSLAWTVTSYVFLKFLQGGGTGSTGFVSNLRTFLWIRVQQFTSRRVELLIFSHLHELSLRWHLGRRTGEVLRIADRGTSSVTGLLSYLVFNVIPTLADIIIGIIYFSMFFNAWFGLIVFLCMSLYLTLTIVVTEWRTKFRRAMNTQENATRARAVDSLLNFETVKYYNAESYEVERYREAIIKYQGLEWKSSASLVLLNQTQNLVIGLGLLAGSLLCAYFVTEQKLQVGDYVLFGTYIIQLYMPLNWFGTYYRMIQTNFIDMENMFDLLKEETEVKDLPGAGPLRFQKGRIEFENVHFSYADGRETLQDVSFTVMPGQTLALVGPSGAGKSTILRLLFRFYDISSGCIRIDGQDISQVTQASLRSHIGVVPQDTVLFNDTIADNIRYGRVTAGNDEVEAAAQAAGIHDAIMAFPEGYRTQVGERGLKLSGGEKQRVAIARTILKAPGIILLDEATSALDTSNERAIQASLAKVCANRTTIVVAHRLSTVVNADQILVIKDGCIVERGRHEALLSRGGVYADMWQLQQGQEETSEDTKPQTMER
AP-2 complex subunit beta (Homo sapiens), sequence (P63010 whole entry, looked up, the tested form may be a part, one chain of several): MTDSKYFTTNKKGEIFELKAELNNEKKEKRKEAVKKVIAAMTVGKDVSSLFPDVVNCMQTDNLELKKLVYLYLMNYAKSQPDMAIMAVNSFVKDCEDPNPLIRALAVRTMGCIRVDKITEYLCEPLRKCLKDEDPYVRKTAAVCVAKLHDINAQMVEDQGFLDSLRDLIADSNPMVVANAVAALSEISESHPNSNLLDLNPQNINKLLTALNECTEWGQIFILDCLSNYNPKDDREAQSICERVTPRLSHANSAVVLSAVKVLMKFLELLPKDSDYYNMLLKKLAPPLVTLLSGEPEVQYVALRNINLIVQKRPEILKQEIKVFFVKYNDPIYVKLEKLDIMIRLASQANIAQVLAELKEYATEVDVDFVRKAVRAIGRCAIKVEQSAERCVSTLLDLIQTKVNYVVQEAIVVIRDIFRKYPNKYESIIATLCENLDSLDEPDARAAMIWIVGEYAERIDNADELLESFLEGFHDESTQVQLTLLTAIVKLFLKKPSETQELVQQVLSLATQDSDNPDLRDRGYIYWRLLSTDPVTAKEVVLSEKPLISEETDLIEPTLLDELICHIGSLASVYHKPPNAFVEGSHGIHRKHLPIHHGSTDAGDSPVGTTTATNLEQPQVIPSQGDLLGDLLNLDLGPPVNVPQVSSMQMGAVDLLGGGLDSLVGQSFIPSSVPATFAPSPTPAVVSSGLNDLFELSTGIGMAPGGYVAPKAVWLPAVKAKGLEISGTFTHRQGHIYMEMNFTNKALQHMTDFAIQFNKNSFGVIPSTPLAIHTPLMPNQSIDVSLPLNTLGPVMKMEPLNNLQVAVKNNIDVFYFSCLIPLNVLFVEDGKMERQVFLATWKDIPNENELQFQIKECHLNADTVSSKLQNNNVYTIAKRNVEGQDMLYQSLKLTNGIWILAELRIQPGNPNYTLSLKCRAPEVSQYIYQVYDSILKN

A word on the inhibition: it is the change of the read-out against control, counted positive when it falls. For the molecule `CN(Cc1ccccc1)CC(O)COc1ccc(CNCc2cccnc2)cc1` (stereo not given), the percent of DMSO control GFP in [1] is 101% (inactive). Further, the GFP response vs DMSO was 102% (inactive) in [2] and 91.3% (inactive) in assay [4]. The percent response of DMSO control in [3] is 103% (inactive). Besides, the GFP response, % of DMSO in [5] is 100% (inactive). The same molecule displayed a double positive events in [6] of 56.7%. In addition, the vesicle binding response in assay [6] is 211% (inactive). The inhibition was -1.17% (inactive) in assay [7], -7.34% (inactive) in assay [10] and 9% (inactive) in [14]. For the same molecule, the superoxide response (% of plate) in assay [8] is 93.8% (inactive). For the same molecule, in assay [9], the aptamer binding inhibition is -6% (inactive). For the same molecule, in assay [11], the response was 2.19% (inactive). Besides, the binding (% of control) in [12] was 105% (inactive). Moreover, in assay [13], the efflux inhibition (fraction of control) was -0.16 (inactive). The differentiation response in assay [15] is 24% (inactive).
Consider `C#C[C@]1(O)CC[C@H]2[C@@H]3CCC4=C(CCC(=O)C4)[C@H]3CC[C@@]21C`, for which the percent of DMSO control GFP in [1] was 97.1% (inactive). Further, the GFP response vs DMSO in [2] was 92.8% (inactive); in assay [4] it was 129% (inactive). Besides, the percent response of DMSO control in assay [3] is 94.9% (inactive). Also, the GFP response, % of DMSO in [5] is 98.7% (inactive). This molecule also showed a double positive events in assay [6] of 55.6%. For the same molecule, the vesicle binding response in assay [6] is 188% (inactive). Besides, the inhibition in [7] was 2.56% (inactive); in assay [10] it was 1.1% (inactive); in assay [14] it was 7% (inactive). Further, the superoxide response (% of plate) in assay [8] was 95.1% (inactive). In assay [9], the aptamer binding inhibition was 2% (inactive). For the same molecule, in [11], the response is 5.28% (inactive). For the same molecule, the binding (% of control) in [12] was 102% (inactive). The efflux inhibition (fraction of control) in assay [13] is -0.2 (inactive). Also, in [15], the differentiation response was -0.2% (inactive).
`O=C(Nc1cccc(Cl)c1)N1CCN2C(=O)c3ccccc3C12c1ccccc1` (stereo not given): the percent of DMSO control GFP in assay [1] was 100% (inactive). The GFP response vs DMSO in assay [2] is 98.9% (inactive); in assay [4], 92.3% (inactive). Moreover, in assay [3], the percent response of DMSO control was 96.9% (inactive). For the same molecule, in assay [5], the GFP response, % of DMSO was 96.3% (inactive). This molecule showed a double positive events in assay [6] of 58.4%. Besides, the vesicle binding response in assay [6] is 153% (inactive). The inhibition in assay [7] was 0.69% (inactive); in [10], 0.48% (inactive); in assay [14] it was 7% (inactive). For the same molecule, the superoxide response (% of plate) in assay [8] is 92.6% (inactive). Also, the aptamer binding inhibition in assay [9] is 3% (inactive). Besides, the response in assay [11] is 2.99% (inactive). The binding (% of control) in assay [12] was 102% (inactive). The efflux inhibition (fraction of control) in [13] is 0.29 (inactive). In addition, the differentiation response in assay [15] is -13.1% (inactive).
Turning to `N/C(=N\OS(=O)(=O)c1ccc2ccccc2c1)c1cccnc1`, the percent of DMSO control GFP in [1] was 103% (inactive). Further, the GFP response vs DMSO in assay [2] was 104% (inactive); in [4], 99.4% (inactive). For the same molecule, in [3], the percent response of DMSO control was 95.9% (inactive). Further, the GFP response, % of DMSO in assay [5] is 97.5% (inactive). In [6], the double positive events is 61.4%. The vesicle binding response in [6] was 133% (inactive). Besides, the inhibition in assay [7] is 2.56% (inactive); in [10] it was 45.4% (inactive); in [14], 6% (inactive). In addition, the superoxide response (% of plate) in [8] was 96.2% (inactive). In addition, the aptamer binding inhibition in assay [9] is 2% (inactive). Further, the response in [11] is -4.42% (inactive). In addition, the binding (% of control) in assay [12] is 108% (inactive). In assay [13], the efflux inhibition (fraction of control) is 0.29 (inactive). The differentiation response in assay [15] was -13.1% (inactive).
Regarding `O=C(COc1ccccc1)N1CCN(c2ccccc2)CC1`, the percent of DMSO control GFP in assay [1] is 102% (inactive). The GFP response vs DMSO in [2] was 104% (inactive); in assay [4], 100% (inactive). In [3], the percent response of DMSO control is 103% (inactive). The GFP response, % of DMSO in assay [5] was 97.8% (inactive). In addition, the double positive events in assay [6] came to 53.2%. In assay [6], the vesicle binding response was 176% (inactive). The results for the inhibition in assay [7], in assay [10] and in [14] were -3.97% (inactive), 5.07% (inactive) and 6% (inactive), respectively. Also, in [8], the superoxide response (% of plate) was 94% (inactive). For the same molecule, the aptamer binding inhibition in assay [9] was 2% (inactive). In addition, in [11], the response was -1.27% (inactive). Also, in [12], the binding (% of control) was 97.8% (inactive). Also, the efflux inhibition (fraction of control) in assay [13] was 0.25 (inactive). For the same molecule, the differentiation response in assay [15] is 9.49% (inactive).
